The panel holds about 79,000 compounds, 15% with a hit somewhere; the sample as a whole holds those more often. Values without a mark were called inactive. Active and inactive are the calls of the source. Rule as the data show it: active = growth inhibition above about 70%; inactive = the rest.
Key:
[1] = NCI Yeast Anticancer Drug Screen. Data for the rad52 strain (AID 147);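 also: 0% = growth of vehicle-treated control cultures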; conditions: S. cerevisiae rad52 mutant growth inhibition, stronger effect = higher value
Method in brief: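 Measured: yeast growth inhibition. System: strain with a defined DNA damage repair alteration. Reference: vehicle-treated control cultures.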

[2] = NCI Yeast Anticancer Drug Screen. Data for the wt1 strain (AID 149);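 also: 0% = growth of vehicle-treated wt1 cultures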; conditions: S. cerevisiae wt1 strain (SPY 50644) growth inhibition, stronger effect = higher value
Method in brief: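 The wt1 strain was treated with compounds, and growth was compared with vehicle-treated cultures to give inhibition.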

[3] = NCI Yeast Anticancer Drug Screen. Data for the rad50EPP+ strain (AID 151);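 also: 0% = growth of vehicle-treated control cultures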; conditions: S. cerevisiae rad50 mutant strain, stronger effect = higher value
Method in brief: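 One strain with a rad50 alteration (rad50EPP+) was compound-treated, its growth then compared to that of vehicle controls.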

[4] = NCI Yeast Anticancer Drug Screen. Data for the mgt1 strain (AID 153); conditions: S. cerevisiae mgt1 mutant growth inhibition, stronger effect = higher value
Method in brief: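 After exposure of the mgt1 yeast mutant to compound, growth was measured and reported as inhibition compared with vehicle controls.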

[5] = NCI Yeast Anticancer Drug Screen. Data for the rad50 strain (AID 155);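 also: 0% = growth of vehicle-only cultures of the same strain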; conditions: S. cerevisiae rad50 strain growth inhibition, stronger effect = higher value
Method in brief: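 Cells are treated with compound, grown, and their growth is then scored against vehicle-only cultures of the same repair-deficient yeast strain.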

[6] = NCI Yeast Anticancer Drug Screen. Data for the mec2-1 strain (AID 157); conditions: S. cerevisiae mec2-1 strain, stronger effect = higher value
Method in brief: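 Test agents were screened against the mec2-1 yeast strain, with defined DNA repair or cell cycle alteration. Growth was scored as inhibition against vehicle-only controls.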

[7] = NCI Yeast Anticancer Drug Screen. Data for the rad14 strain (AID 159);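 also: 0% = growth of vehicle-treated control cultures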; conditions: S. cerevisiae rad14 strain growth inhibition, stronger effect = higher value
Method in brief: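 Readout: yeast growth inhibition, referenced to vehicle-only cultures. Strain bears a defined alteration in DNA damage repair.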

[8] = NCI Yeast Anticancer Drug Screen. Data for the sgs1 mgt1 strain (AID 161);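 also: 0% = growth of cultures given vehicle only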; conditions: S. cerevisiae sgs1 mgt1 strain, stronger effect = higher value
Method in brief: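 Test agents were incubated with a DNA-repair-mutant yeast strain. Growth was then read and compared against vehicle-treated controls.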

[9] = NCI Yeast Anticancer Drug Screen. Data for the CLN2oe strain (AID 163);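 also: 0% = growth of vehicle-only control cultures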; conditions: S. cerevisiae CLN2oe strain, stronger effect = higher value
Method in brief: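 Here, growth inhibition in a cell-cycle-altered yeast strain after compound exposure was quantified against vehicle control growth.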

[10] = NCI Yeast Anticancer Drug Screen. Data for the bub3 strain (AID 167); conditions: S. cerevisiae bub3 mutant strain, stronger effect = higher value
Method in brief: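 Part of a panel of yeast mutants defective in DNA damage repair or cell cycle regulation. Each strain is grown with compound, and inhibition is calculated relative to solvent-treated cultures.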

[11] = NCI Yeast Anticancer Drug Screen. Data for the wt2 strain (AID 169);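 also: 0% = growth of vehicle-treated yeast cultures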; conditions: S. cerevisiae wt2 strain growth inhibition, stronger effect = higher value
Method in brief: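 Genetically defined yeast strains from a DNA-repair/cell-cycle panel were used. Compound-exposed yeast growth was measured, and the inhibition was calculated relative to vehicle treatment.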

[12] = NCI Yeast Anticancer Drug Screen. Data for the mlh1 strain (AID 171);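 also: 0% = growth of vehicle-treated control cultures of the same strain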; conditions: S. cerevisiae mlh1 strain growth inhibition, stronger effect = higher value
Method in brief: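 Here the genetically defined yeast mutant is grown with each compound, and the extent to which its growth falls below that of vehicle-exposed cells is reported.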

[13] = NCI Yeast Anticancer Drug Screen. Data for the sgs1 strain (AID 173);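 also: 0% = growth of vehicle-only control cultures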; conditions: S. cerevisiae sgs1 mutant, stronger effect = higher value
Method in brief: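 Relative growth inhibition, referenced to vehicle, was determined in a yeast strain with a defined alteration affecting DNA damage repair or cell cycle control after compound exposure.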

[14] = NCI Yeast Anticancer Drug Screen. Data for the mlh1 rad18 strain (AID 175); conditions: S. cerevisiae mlh1 rad18 strain growth inhibition, stronger effect = higher value
Method in brief: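 In this whole-cell yeast screen, a strain with altered DNA damage repair is challenged with compound, and its growth is measured against matched vehicle-treated controls.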

[15] = NCI Yeast Anticancer Drug Screen. Data for the rad18 strain (AID 177); conditions: S. cerevisiae rad18 mutant growth inhibition, stronger effect = higher value
Method in brief: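 Screen uses a yeast strain with a defined lesion in DNA damage repair; compound effect is read as loss of growth compared to untreated vehicle cultures.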

[16] = NCI Yeast Anticancer Drug Screen. Data for the cln2 rad14 strain (AID 165);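 also: 0% = growth equal to vehicle treated cultures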; conditions: S. cerevisiae cln2 rad14 strain, stronger effect = higher value
Method in brief: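 Growth of compound-exposed yeast (cln2 rad14 genotype) measured and expressed as inhibition relative to vehicle.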

[17] = at 5.0 µM (retest, dose inferred, filed as 0.5)
[18] = at 50.0 µM (retest, dose inferred, filed as 5.0)

## FC(F)(F)c1nc2nc(Cl)c(Cl)nc2n1CCCN1CCOCC1
[1]; at 1.2 µM
  growth inhibition: 2%
[1]; at 3.7 µM
  growth inhibition: 11%
[1]; at 11.0 µM
  growth inhibition: 20%
[1]; at 33.0 µM
  growth inhibition: 20%
[1]; at 100.0 µM
  growth inhibition: 32%
[2]; at 1.2 µM
  growth inhibition: 0%
[2]; at 3.7 µM
  growth inhibition: 1%
[2]; at 11.0 µM
  growth inhibition: 7%
[2]; at 33.0 µM
  growth inhibition: 12%
[2]; at 100.0 µM
  growth inhibition: 18%
[3]; at 1.2 µM
  growth inhibition: -1%
[3]; at 3.7 µM
  growth inhibition: 5%
[3]; at 11.0 µM
  growth inhibition: 6%
[3]; at 33.0 µM
  growth inhibition: 2%
[3]; at 100.0 µM
  growth inhibition: 4%
[4]; at 1.2 µM
  growth inhibition: 0%
[4]; at 3.7 µM
  growth inhibition: 5%
[4]; at 11.0 µM
  growth inhibition: 8%
[4]; at 33.0 µM
  growth inhibition: 22%
[4]; at 100.0 µM
  growth inhibition: 34%
[5]; at 1.2 µM
  growth inhibition: 5%
[5]; at 3.7 µM
  growth inhibition: 13%
[5]; [17]
  growth inhibition: 29%
[5]; at 11.0 µM
  growth inhibition: 18%
[5]; at 33.0 µM
  growth inhibition: 22%
[5]; [18]
  growth inhibition: 63%
[5]; at 50.0 µM
  growth inhibition: 67%
[5]; at 100.0 µM
  growth inhibition: 27%
[6]; at 1.2 µM
  growth inhibition: 2%
[6]; at 3.7 µM
  growth inhibition: -15%
[6]; [17]
  growth inhibition: 3%
[6]; at 11.0 µM
  growth inhibition: 12%
[6]; at 33.0 µM
  growth inhibition: 16%
[6]; [18]
  growth inhibition: 15%
[6]; at 50.0 µM
  growth inhibition: 33.1%
[6]; at 100.0 µM
  growth inhibition: 27%
[7]; at 1.2 µM
  growth inhibition: 6%
[7]; at 3.7 µM
  growth inhibition: 11%
[7]; at 11.0 µM
  growth inhibition: 36%
[7]; at 33.0 µM
  growth inhibition: 44%
[7]; at 100.0 µM
  growth inhibition: 53%
[8]; [17]
  growth inhibition: 19%
[8]; [18]
  growth inhibition: 72% (active)
[8]; at 50.0 µM
  growth inhibition: 45.9%
[9]; at 1.2 µM
  growth inhibition: 2%
[9]; at 3.7 µM
  growth inhibition: 13%
[9]; at 11.0 µM
  growth inhibition: 23%
[9]; at 33.0 µM
  growth inhibition: 45%
[9]; at 100.0 µM
  growth inhibition: 57%
[10]; at 1.2 µM
  growth inhibition: 0%
[10]; at 3.7 µM
  growth inhibition: 4%
[10]; [17]
  growth inhibition: 9%
[10]; at 11.0 µM
  growth inhibition: 22%
[10]; at 33.0 µM
  growth inhibition: 52%
[10]; [18]
  growth inhibition: 56%
[10]; at 50.0 µM
  growth inhibition: 55.8%
[10]; at 100.0 µM
  growth inhibition: 35%
[11]; at 1.2 µM
  growth inhibition: -1%
[11]; at 3.7 µM
  growth inhibition: 3%
[11]; at 11.0 µM
  growth inhibition: 13%
[11]; at 33.0 µM
  growth inhibition: 20%
[11]; at 100.0 µM
  growth inhibition: 26%
[12]; at 1.2 µM
  growth inhibition: 1%
[12]; at 3.7 µM
  growth inhibition: 6%
[12]; at 11.0 µM
  growth inhibition: 14%
[12]; at 33.0 µM
  growth inhibition: 38%
[12]; at 100.0 µM
  growth inhibition: 35%
[13]; at 1.2 µM
  growth inhibition: 4%
[13]; at 3.7 µM
  growth inhibition: 9%
[13]; at 11.0 µM
  growth inhibition: 30%
[13]; at 33.0 µM
  growth inhibition: 50%
[13]; at 100.0 µM
  growth inhibition: 47%
[14]; [17]
  growth inhibition: 5%
[14]; [18]
  growth inhibition: 57%
[14]; at 50.0 µM
  growth inhibition: 64.7%
[15]; at 1.2 µM
  growth inhibition: -6%
[15]; at 3.7 µM
  growth inhibition: 6%
[15]; at 11.0 µM
  growth inhibition: 31%
[15]; at 33.0 µM
  growth inhibition: 31%
[15]; at 100.0 µM
  growth inhibition: 43%

## CC1=NN(c2cccc(Cl)c2)C(=O)C1
[1]; at 1.2 µM
  growth inhibition: -33%
[1]; at 3.7 µM
  growth inhibition: -33%
[1]; at 11.0 µM
  growth inhibition: -22%
[1]; at 33.0 µM
  growth inhibition: -16%
[1]; at 100.0 µM
  growth inhibition: 14%
[2]; at 1.2 µM
  growth inhibition: -13%
[2]; at 3.7 µM
  growth inhibition: -36%
[2]; at 11.0 µM
  growth inhibition: -22%
[2]; at 33.0 µM
  growth inhibition: -2%
[2]; at 100.0 µM
  growth inhibition: 28%
[3]; at 1.2 µM
  growth inhibition: -65%
[3]; at 3.7 µM
  growth inhibition: -50%
[3]; at 11.0 µM
  growth inhibition: -38%
[3]; at 33.0 µM
  growth inhibition: -27%
[3]; at 100.0 µM
  growth inhibition: -26%
[4]; at 1.2 µM
  growth inhibition: -21%
[4]; at 3.7 µM
  growth inhibition: -44%
[4]; at 11.0 µM
  growth inhibition: -40%
[4]; at 33.0 µM
  growth inhibition: 8%
[4]; at 100.0 µM
  growth inhibition: 63%
[5]; at 1.2 µM
  growth inhibition: -47%
[5]; at 3.7 µM
  growth inhibition: -54%
[5]; [17]
  growth inhibition: 81% (active)
[5]; at 11.0 µM
  growth inhibition: -61%
[5]; at 33.0 µM
  growth inhibition: -44%
[5]; [18]
  growth inhibition: 99% (active)
[5]; at 50.0 µM
  growth inhibition: 43.4%
[5]; at 100.0 µM
  growth inhibition: 28%
[6]; at 1.2 µM
  growth inhibition: -35%
[6]; at 3.7 µM
  growth inhibition: -27%
[6]; [17]
  growth inhibition: 74% (active)
[6]; at 11.0 µM
  growth inhibition: -5%
[6]; at 33.0 µM
  growth inhibition: 8%
[6]; [18]
  growth inhibition: 100% (active)
[6]; at 50.0 µM
  growth inhibition: 56.1%
[6]; at 100.0 µM
  growth inhibition: 32%
[7]; at 1.2 µM
  growth inhibition: -4%
[7]; at 3.7 µM
  growth inhibition: -21%
[7]; at 11.0 µM
  growth inhibition: -22%
[7]; at 33.0 µM
  growth inhibition: 3%
[7]; at 100.0 µM
  growth inhibition: 36%
[9]; at 1.2 µM
  growth inhibition: -26%
[9]; at 3.7 µM
  growth inhibition: -4%
[9]; at 11.0 µM
  growth inhibition: -1%
[9]; at 33.0 µM
  growth inhibition: -15%
[9]; at 100.0 µM
  growth inhibition: 20%
[16]; [17]
  growth inhibition: 39%
[16]; [18]
  growth inhibition: 62%
[16]; at 50.0 µM
  growth inhibition: 27.2%
[10]; at 1.2 µM
  growth inhibition: -42%
[10]; at 3.7 µM
  growth inhibition: -33%
[10]; [17]
  growth inhibition: 27%
[10]; at 11.0 µM
  growth inhibition: -32%
[10]; at 33.0 µM
  growth inhibition: -36%
[10]; [18]
  growth inhibition: 33%
[10]; at 50.0 µM
  growth inhibition: 57.1%
[10]; at 100.0 µM
  growth inhibition: 29%
[11]; at 1.2 µM
  growth inhibition: -31%
[11]; at 3.7 µM
  growth inhibition: -28%
[11]; at 11.0 µM
  growth inhibition: -15%
[11]; at 33.0 µM
  growth inhibition: 8%
[11]; at 100.0 µM
  growth inhibition: 51%
[12]; at 1.2 µM
  growth inhibition: -13%
[12]; at 3.7 µM
  growth inhibition: -20%
[12]; at 11.0 µM
  growth inhibition: -16%
[12]; at 33.0 µM
  growth inhibition: 2%
[12]; at 100.0 µM
  growth inhibition: 56%
[13]; at 1.2 µM
  growth inhibition: -27%
[13]; at 3.7 µM
  growth inhibition: -22%
[13]; at 11.0 µM
  growth inhibition: -11%
[13]; at 33.0 µM
  growth inhibition: 4%
[13]; at 100.0 µM
  growth inhibition: 50%
[14]; [17]
  growth inhibition: 73% (active)
[14]; [18]
  growth inhibition: 100% (active)
[14]; at 50.0 µM
  growth inhibition: 44%
[15]; at 1.2 µM
  growth inhibition: -47%
[15]; at 3.7 µM
  growth inhibition: -34%
[15]; at 11.0 µM
  growth inhibition: -22%
[15]; at 33.0 µM
  growth inhibition: -20%
[15]; at 100.0 µM
  growth inhibition: 8%

From PubChem BioAssay (NCI)
